PubChem BioAssay AID1159580 (chemical genetic matrix, 2015)
Out of some 5,500 compounds screened, about 2,000 (36%) were called active. Inconclusive results (about 18%) are left out. Cut-off read from the data, not from the text of the source: active = normalized growth mostly below about 0.91 (no sharp cut-off); inconclusive = no clear call, values can overlap the other calls; inactive = mostly above about 0.92. The list shows a part of the results.

Experiment: chemical genetic growth profiling, strain panel (AID 1159580);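 note: tested at 20 µM; growth read once vehicle control cultures reached saturation at 30 °C; 1 = growth at the plate median or of vehicle wells; lower values mean less growth of the strain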
Settings: growth OD

Measured: normalized growth

CCCCC[C@H](CC(=O)NO)C(=O)N[C@H](C(=O)N1CCC[C@H]1CO)C(C)C
inactive: S. cerevisiae deletion strains, locus YJR043C, strain POL32, stronger effect = lower value 0.978 | S. cerevisiae deletion strains, locus YJR066W, strain TOR1, stronger effect = lower value 0.934 | S. cerevisiae deletion strains, locus YJR075W, strain HOC1, stronger effect = lower value 1.04 | S. cerevisiae deletion strains, locus YKL009W, strain mrt4, stronger effect = lower value 1.03 | S. cerevisiae deletion strains, locus YKL068W, stronger effect = lower value 1.01 | S. cerevisiae deletion strains, locus YKL085W, strain MDH1 (second series), stronger effect = lower value 1.02 | S. cerevisiae deletion strains, locus YKL085W, strain MDH1, stronger effect = lower value 1.02 | S. cerevisiae deletion strains, locus YKL160W, strain elf1, stronger effect = lower value 1.01 | S. cerevisiae deletion strains, locus YKL190W, strain CNB1, stronger effect = lower value 1.01 | S. cerevisiae deletion strains, locus YKR001C, strain vps1, stronger effect = lower value 1.02 | S. cerevisiae deletion strains, locus YKR026C, strain gcn3, stronger effect = lower value 1.01 | S. cerevisiae deletion strains, locus YKR091W, strain srl3, stronger effect = lower value 1.02 | S. cerevisiae deletion strains, locus YLL001W, strain dnm1, stronger effect = lower value 1.01 | S. cerevisiae deletion strains, locus YLL026W, stronger effect = lower value 1.02 | S. cerevisiae deletion strains, locus YLL041C, strain sdh2, stronger effect = lower value 1.01 | S. cerevisiae deletion strains, locus YLR027C, strain aat2, stronger effect = lower value 1.01 | S. cerevisiae deletion strains, locus YLR039C, strain RIC1, stronger effect = lower value 0.947 | S. cerevisiae deletion strains, locus YLR058C, strain SHM2, stronger effect = lower value 1.01 | S. cerevisiae deletion strains, locus YLR102C, strain apc9, stronger effect = lower value 1.02 | S. cerevisiae deletion strains, locus YLR113W, strain HOG1, stronger effect = lower value 0.972 | S. cerevisiae deletion strains, locus YLR221C, strain rsa3, stronger effect = lower value 1.01 | S. cerevisiae deletion strains, locus YLR258W, strain gsy2, stronger effect = lower value 1.02 | S. cerevisiae deletion strains, locus YLR262C, strain YPT6 (second series), stronger effect = lower value 1.02 | S. cerevisiae deletion strains, locus YLR262C, strain YPT6, stronger effect = lower value 0.938 | S. cerevisiae deletion strains, locus YLR268W, strain sec22, stronger effect = lower value 1.03 | S. cerevisiae deletion strains, locus YLR320W, strain mms22, stronger effect = lower value 1.04 | S. cerevisiae deletion strains, locus YLR330W, strain CHS5, stronger effect = lower value 1.02 | S. cerevisiae deletion strains, locus YLR342W, strain FKS1 (second series), stronger effect = lower value 0.961 | S. cerevisiae deletion strains, locus YLR342W, strain FKS1, stronger effect = lower value 1.02 | S. cerevisiae deletion strains, locus YLR357W, strain rsc2, stronger effect = lower value 1.05 | S. cerevisiae deletion strains, locus YLR370C, strain arc18, stronger effect = lower value 1.01 | S. cerevisiae deletion strains, locus YLR371W, strain rom2, stronger effect = lower value 1.04 | S. cerevisiae deletion strains, locus YLR384C, strain iki3, stronger effect = lower value 1.02 | S. cerevisiae deletion strains, locus YLR418C, strain cdc73, stronger effect = lower value 1.02 | S. cerevisiae deletion strains, locus YML016C, strain PPZ1, stronger effect = lower value 1.02 | S. cerevisiae deletion strains, locus YML032C, strain rad52, stronger effect = lower value 1.01 | S. cerevisiae deletion strains, locus YML120C, strain ndi1, stronger effect = lower value 1.02 | S. cerevisiae deletion strains, locus YML124C, strain tub3, stronger effect = lower value 1 | S. cerevisiae deletion strains, locus YMR058W, strain fet3, stronger effect = lower value 1.01 | S. cerevisiae deletion strains, locus YMR078C, strain ctf18, stronger effect = lower value 1.02 | S. cerevisiae deletion strains, locus YMR125W, strain sto1, stronger effect = lower value 1.03 | S. cerevisiae deletion strains, locus YMR129W, stronger effect = lower value 1.01 | S. cerevisiae deletion strains, locus YMR205C, strain PFK2, stronger effect = lower value 1.04 | S. cerevisiae deletion strains, locus YMR223W, strain ubp8, stronger effect = lower value 1.02 | S. cerevisiae deletion strains, locus YMR231W, strain pep5, stronger effect = lower value 1.01 | S. cerevisiae deletion strains, locus YMR263W, strain SAP30, stronger effect = lower value 1.03 | S. cerevisiae deletion strains, locus YMR307W, strain GAS1, stronger effect = lower value 1.03 | S. cerevisiae deletion strains, locus YNL067W, strain RPL9B, stronger effect = lower value 1.04 | S. cerevisiae deletion strains, locus YNL071W, strain lat1, stronger effect = lower value 1 | S. cerevisiae deletion strains, locus YNL153C, strain GIM3, stronger effect = lower value 1.04 | S. cerevisiae deletion strains, locus YNL183C, strain NPR1, stronger effect = lower value 0.942 | S. cerevisiae deletion strains, locus YNL209W, strain ssb2, stronger effect = lower value 1.01 | S. cerevisiae deletion strains, locus YNL233W, strain BNI4, stronger effect = lower value 1.03 | S. cerevisiae deletion strains, locus YNL248C, strain rpa49, stronger effect = lower value 1 | S. cerevisiae deletion strains, locus YNL250W, strain rad50, stronger effect = lower value 1.02 | S. cerevisiae deletion strains, locus YNL271C, strain bni1, stronger effect = lower value 1.02 | S. cerevisiae deletion strains, locus YNL298W, strain CLA4, stronger effect = lower value 1.01 | S. cerevisiae deletion strains, locus YNL307C, strain MCK1, stronger effect = lower value 1.02 | S. cerevisiae deletion strains, locus YNL322C, strain KRE1 (second series), stronger effect = lower value 1.03 | S. cerevisiae deletion strains, locus YNR049C, strain mso1, stronger effect = lower value 1.02 | S. cerevisiae deletion strains, locus YNR052C, strain pop2, stronger effect = lower value 1.02 | S. cerevisiae deletion strains, locus YOL012C, strain htz1 1.13 | S. cerevisiae deletion strains, locus YOL147C, strain pex11, stronger effect = lower value 1.02 | S. cerevisiae deletion strains, locus YOR001W, strain rrp6, stronger effect = lower value 1 | S. cerevisiae deletion strains, locus YOR061W, strain CKA2, stronger effect = lower value 1 | S. cerevisiae deletion strains, locus YOR069W, strain VPS5, stronger effect = lower value 1.01 | S. cerevisiae deletion strains, locus YOR070C, strain gyp1, stronger effect = lower value 1 | S. cerevisiae deletion strains, locus YOR080W, strain dia2, stronger effect = lower value 1.03 | S. cerevisiae deletion strains, locus YOR083W, strain WHI5, stronger effect = lower value 1.02 | S. cerevisiae deletion strains, locus YOR106W, strain vam3, stronger effect = lower value 1.01 | S. cerevisiae deletion strains, locus YOR136W, strain idh2, stronger effect = lower value 1.03 | S. cerevisiae deletion strains, locus YOR144C, strain elg1, stronger effect = lower value 1.02 | S. cerevisiae deletion strains, locus YOR184W, strain ser1, stronger effect = lower value 1.01 | S. cerevisiae deletion strains, locus YOR231W, strain MKK1, stronger effect = lower value 0.989 | S. cerevisiae deletion strains, locus YOR265W, strain rbl2, stronger effect = lower value 1.01 | S. cerevisiae deletion strains, locus YOR270C, strain vph1, stronger effect = lower value 1.01 | S. cerevisiae deletion strains, locus YOR290C, strain snf2, stronger effect = lower value 1.02 | S. cerevisiae deletion strains, locus YOR316C, strain cot1, stronger effect = lower value 1.01 | S. cerevisiae deletion strains, locus YPL051W, strain arl3, stronger effect = lower value 1.02 | S. cerevisiae deletion strains, locus YPL078C, strain atp4, stronger effect = lower value 1.02 | S. cerevisiae deletion strains, locus YPL106C, strain sse1, stronger effect = lower value 1.03 | S. cerevisiae deletion strains, locus YPL240C, strain hsp82, stronger effect = lower value 1.01 | S. cerevisiae deletion strains, locus YPL256C, strain CLN2, stronger effect = lower value 0.941 | S. cerevisiae deletion strains, locus YPR119W, strain clb2, stronger effect = lower value 1.01 | S. cerevisiae deletion strains, locus YPR141C, strain kar3, stronger effect = lower value 1.02 | S. cerevisiae deletion strains, locus YPR163C, strain tif3, stronger effect = lower value 1.02 | S. cerevisiae deletion strains, locus YPR167C, strain met16, stronger effect = lower value 1.03 | S. cerevisiae deletion strains, strain wtn01, stronger effect = lower value 1.01 | S. cerevisiae strains, strain wild type, stronger effect = lower value 1.01
